Measurements reported in PubChem BioAssay AID463176 (Southern Research Specialized Biocontainment Screening …, 2010).
Active and inactive are the calls of the source.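 How the source made its calls: active means inhibition above 30% at one or more tested concentrations in the dose response; inactive means inhibition below 30% at every tested concentration.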

Experiment: PhoP-driven GFP reporter repression, Typhimurium – synthesized compounds, set 5, late-stage follow-up (AID 463176)
Settings: S. Typhimurium PhoP-promoter GFP reporter, fluorescence, 4 h; series mostly up to 150 µM

Compound | outcome
O=C1C2=C(Nc3ccccc3SC2c2ccc(Cl)cc2)c2ccccc21 (stereo unspecified) | inactive
O=C1C2=C(Nc3ccccc3SC2c2cccnc2)c2ccccc21 (stereo unspecified) | inactive
O=C1C2=C(Nc3ccccc3SC2c2cccc(Br)c2)c2ccccc21 (stereo unspecified) | inactive
COc1cccc(NC(=O)N2CCCN(Cc3ccccc3F)C2)c1 | inactive
Clc1ccc(C2Sc3ccccc3N=C3c4ccccc4CC32)cc1 (stereo unspecified) | inactive
Cc1ccc(C2Sc3ccccc3N=C3c4ccccc4CC32)cc1 (stereo unspecified) | inactive
